Records with an inconclusive call do not appear. Values without a mark were called inactive. Active and inactive are the calls of the source. Calls come from the whole dose curve; as a rule, active = well fitted inhibition curve with a large enough effect; inconclusive = small, poorly fitted or top-dose-only effect; inactive = flat fitted curve, though single readings scatter.
What was measured:
CRL-7250 = normal cell line; experiment: Cytotoxic Profiling of Annotated Libraries Using Quantitative High-Throughput Screening (AID 1296008); settings: Five cell lines viability, CellTiter-Glo ATP luminescence, 48-72 h; max response: active compounds read low; note: potency is the fitted concentration of half-maximal effect; for max response: % is set by controls: 0 for no effect and ±100 for the full control effect
Method in brief: (§1)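 Cytotoxicity was measured as CellTiter-Glo ATP luminescence, read after 10 min at room temperature. Compound treatment of the cells lasted 48 or 72 hr at 37 degrees Celsius in a qHTS format.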

HEK293 = experiment: as above; settings: Five cell lines viability, CellTiter-Glo ATP luminescence, 48-72 h; max response: active compounds read low
Method in brief: as §1

HaCat [1] = experiment: as above; settings: Five cell lines viability, CellTiter-Glo ATP luminescence, 48-72 h; max response: active compounds read low
Method in brief: as §1

KB-3-1 = experiment: as above; settings: Five cell lines viability, CellTiter-Glo ATP luminescence, 48-72 h; max response: active compounds read low
Method in brief: as §1

NIH3T3 = experiment: as above; settings: Five cell lines viability, CellTiter-Glo ATP luminescence, 48-72 h; max response: active compounds read low
Method in brief: as §1

HACAT [2] = experiment: qHTS assay to identify novel small-molecules to repurpose for Merkel cell carcinoma treatment (AID 1296009); settings: MCC and control cell lines, CellTiter-Glo viability, 72 h; at 44.8 µM (top of the series) unless noted
Method in brief: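 72 hr, 37 degree celsius; NPC 8-pt / MIPE 11-pt dose response; compound pinned in DMSO; CellTiter-Glo, 10 min RT, luminescence; normalized to no-cell and DMSO controls.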
Note: nearly all actives have a fitted effect of over 60% in size.

Row | SMILES | max response (CRL-7250) | max response (HEK293) | outcome (HaCat [1]) | max response (KB-3-1) | outcome (NIH3T3) | outcome (HACAT [2]) | outcome (KB-3-1) | outcome (CRL-7250) | Potency (HEK293) | max response (NIH3T3)
1 | CC1(C)C2CC[C@@]34CC(CC[C@H]3[C@]2(C)CC[C@@H]1O[C@@H]1O[C@H](CO)[C@@H](O)[C@H](O)[C@H]1O)[C@](C)(O)C4 (stereo not given in full) | -8.76% | 0.264% | inactive | 8.52% | inactive | inactive [at 17.4 µM] | – | – | – | –
2 | CC(O)/C=C/C1(O)C(C)C(O)C(O[C@@H]2O[C@H](CO)[C@@H](O)[C@H](O)[C@H]2O)CC1(C)C (stereo not given in full) | -7.69% | -15.2% | inactive | 0.447% | inactive | inactive [at 17.4 µM] | – | – | – | –
3 | C/C=C(/C)C(=O)OC1CC(C)(C)CC2C3=CCC4C5(C)CCC(OC6OC(C)C(OC7OC(C(=O)O)C(O)C(OC8OC(CO)C(O)C(O)C8OC8OC(CO)C(O)C(O)C8O)C7O)C(O)C6O)C(C)(C)C5CCC4(C)C3(C)C(OC(=O)/C=C/C=C/C=C/CCC)C(OC(C)=O)C12CO (stereo not given) | 3.68% | 2.77% | inactive | – | inactive | inactive [at 9.27 µM] | inactive | – | – | –
4 | COc1cc(/C=C/C(=O)O[C@H]2[C@@H]3C=CO[C@@H](O[C@@H]4O[C@H](CO)[C@@H](O)[C@H](O)[C@H]4O)[C@@H]3[C@@]3(CO)O[C@@H]23)ccc1O | – | 1.49% | inactive | – | inactive | inactive [at 17.4 µM] | inactive | inactive | – | –
5 | CC(=O)OC1C(O)/C(C)=C\C2C(OC(=O)c3ccccc3)C(C)CC2(OC(C)=O)C(OC(C)=O)C(C)/C=C/C(C)(C)C1OC(C)=O (stereo not given) | -1.02% | -2.9% | inactive | 7.33% | inactive | inactive [at 17.4 µM] | – | – | – | –
6 | COc1ccc(CCc2nc3cc(-c4c(C)noc4C)ccc3n2C[C@H](C)N2CCOCC2)cc1Cl | -8.27% | – | inactive | -12.6% | inactive | inactive | – | – | 18.4 µM (active) | –
7 | CC(=O)N[C@H]1[C@H](O[C@H]2CC[C@]3(C)C4CC=C5[C@@H]6CC(C)(C)CC[C@]6(C(=O)O)[C@H](O)C[C@@]5(C)[C@]4(C)CC[C@H]3C2(C)C)O[C@H](CO)[C@@H](O)[C@@H]1O (stereo not given in full) | -7.8% | -6.92% | inactive | -6.34% | inactive | inactive [at 17.4 µM] | – | – | – | –
8 | CNC(=O)c1ccc2c(c1)CCO[C@H]2CCN1CCN(c2ccc(C(N)=O)cc2)CC1 | 0.998% | 3.1% | inactive | -1.44% | inactive | inactive | – | – | – | –
9 | Nc1ncnc2c1c(COc1cccc(Cl)c1)nn2C1CCOCC1 | -3.67% | -4.69% | inactive | – | inactive | inactive | inactive | – | – | –
10 | Cc1ccc(-c2c(-c3nn(C)c4ncnc(N5CCC(N6CCCCC6)C5)c34)cnn2C)cc1 (stereo not given) | – | -1.32% | inactive | – | – | inactive | inactive | inactive | – | 4.76%
11 | N[C@@H](CC(=O)Nc1ccc(Oc2cc(F)c(F)cc2Br)cc1)C(=O)O | -23% | -28.9% | inactive | -3.53% | – | inactive | – | – | – | 0.0129%
12 | COc1ccc(S(=O)(=O)Nc2nc(-c3cccc([N+](=O)[O-])c3)cs2)cc1OC | -1.12% | 2.2% | inactive | 6.48% | inactive | inactive | – | – | – | –
13 | CCC12CCCN3CCc4c(n(c5ccccc45)C(O)C1)C32 (stereo not given) | -2.83% | -7.92% | inactive | – | – | inactive | inactive | – | – | -1.2%
14 | C[C@@H]1O[C@@H](OC2C(CO)OC(OCC3OC(OC(=O)[C@]45CCC(C)(C)CC4C4=CCC6[C@@]7(C)CC[C@@H](O)[C@](C)(C(=O)O)C7CC[C@@]6(C)[C@]4(C)CC5)C(O)C(O)C3O)C(O)C2O)[C@H](O)[C@H](O)[C@H]1O (stereo not given in full) | – | 2.84% | inactive | -3.25% | – | inactive [at 9.27 µM] | – | inactive | – | -0.476%
15 | COc1cc2c(c(O)c1OC/C=C(\C)CC/C=C(/C)CCC=C(C)C)CN(C(CCC(=O)O)C(=O)O)C2=O (stereo not given) | – | 2.31% | inactive | 3.38% | – | inactive [at 17.4 µM] | – | inactive | – | -3.47%
16 | CC(O)C(=O)/C=C/C=C/C(=O)OC1C=C2COC(=O)C2(O)C2(C)CCCC(C)(C)C12 (stereo not given) | -6.23% | 3.48% | inactive | 4.29% | inactive | inactive [at 17.4 µM] | – | – | – | –
17 | O=C(O)c1ccncc1Nc1nn(CCN2CCC(F)(F)CC2)c2ccc(F)cc12 | -22.9% | 0.878% | inactive | 9.77% | – | inactive | – | – | – | 1.4%
18 | O=C1C(Cl)=C(N2CCOCC2)C(=O)N1c1ccc(Cl)c(Cl)c1 | – | -3.24% | inactive | – | inactive | inactive [at 17.4 µM] | inactive | inactive | – | –
19 | O=C(O)CC1CCC(c2ccc(-c3ccc(Nc4ccc(C(F)(F)F)nc4)cn3)cc2)CC1 (stereo not given) | 3.84% | -8.47% | inactive | -6.84% | – | inactive | – | – | – | 2.56%
20 | CC(C)(O)c1ccc2c(c1)C(=O)C[C@H]1[C@](C)(C(=O)O)CCC[C@]21C | -1.21% | -10.2% | inactive | 5.87% | inactive | inactive | – | – | – | –
21 | COC(=O)[C@H](Cc1cccc(C(=N)N)c1)[C@@H](C)NC(=O)c1ccc(-c2cc[n+]([O-])cc2)cc1 | -2.22% | 3.53% | inactive | – | – | inactive | inactive | – | – | 0.404%
22 | Cc1occc(=O)c1O[C@@H]1O[C@H](CO)[C@@H](O)[C@H](O)[C@H]1O | -1.36% | 2.23% | inactive | – | inactive | inactive | inactive | – | – | –
23 | CC1(C)CC(NC(=O)C(=O)Nc2ccc(Cl)cc2)CC(C)(C)N1 | -5.64% | -2.65% | inactive | 4.82% | inactive | inactive | – | – | – | –
24 | COC(=O)C1=COC(O[C@@H]2O[C@H](COC(=O)/C=C/c3ccc(O)cc3)[C@@H](O)[C@H](O)[C@H]2O)C2C(CO)=CCC12 (stereo not given in full) | – | -1.21% | inactive | – | – | inactive [at 17.4 µM] | inactive | inactive | – | 2.77%
25 | N[C@@H](CCNCc1ccc(Cl)cc1)C(=O)N1CCCCC1 | – | 2.57% | inactive | 7.85% | – | inactive | – | inactive | – | -2.5%
